Screening results: PubChem, National Center for Advancing Translational Sciences (NCATS)
In the library only some 5.3% were active in any assay of this set; here they are far more common.
FBPA coupling cs: qHTS Assay for Inhibitors of Fructose-1,6-bisphosphate Aldolase from Giardia Lamblia: Coupling assay counterscreen | AID 2472, 2010 | 290,000 compounds, 0.67% hits | activity change, negative = inhibition, % at 58.2 µM, hits read low | coupling enzyme system counterscreen, AmpLite Red fluorescence; in the data active means activity change below about -30%
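Fluorescence at 525 nm excitation and 598 nm emission measured inhibition of the coupled detection system without aldolase. Compounds (at 57.5 uM final) were preincubated 10 min at room temperature with coupling enzyme reagent before a 20 min substrate/AmpLite Red step.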
Tau fibril FP: qHTS for Inhibitors of Tau Fibril Formation, Fluorescence Polarization. 280,000 compounds, 0.39% hits. K18 P301L tau heparin fibrillization, Alexa594 FP, 6 h. Microtubule-associated protein tau (Homo sapiens), P10636. Potency, µM (titrated, usually from 57.7 µM), for inactives: top-dose activity, negative = inhibition, actives largely listed as inhibitors; further: potency means the concentration at half of the fitted maximal effect; nearly all actives have a fitted effect of over 55% in size
Target sequence (P10636 561-689 P618L limits assumed): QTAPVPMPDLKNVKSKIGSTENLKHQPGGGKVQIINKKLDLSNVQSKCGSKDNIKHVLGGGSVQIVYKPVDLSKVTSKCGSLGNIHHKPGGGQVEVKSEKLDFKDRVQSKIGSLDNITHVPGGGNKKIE
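Compound effects on tau fibrillization are measured by Alexa 594 fluorescence polarization (ex 555, em 632 nm). K18 P301L tau is used at 15 uM with 0.24 uM labeled tracer, and 20 uM heparin induces aggregation over 6 hr at 37 C.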
Tau fluor counter: Counterscreen qHTS for Inhibitors of Tau Fibril Formation, Fluorescence Polarization | Potency, µM (series often up to 57.7 µM), for the others: at the highest dose activity change, negative = decrease | tau K18 P301L Alexa594 fluorescence, heparin fibrillization | 280,000 compounds, 0.93% hits | AID 1463, 2008; further: potency means the concentration at half of the fitted maximal effect; nearly all actives have a fitted effect of over 55% in size
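Human K18 P301L tau (15 uM unlabeled plus 0.24 uM Alexa 594-labeled, final) in 100 mM sodium acetate pH 7 was mixed with compound and 20 uM heparin and incubated 6 hr at 37 C.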
Sfp PPTase inh: qHTS Assay for Inhibitors of Bacillus subtilis Sfp phosphopantetheinyl transferase (PPTase); AID 1490, 2009; 310,000 compounds, 3.5% hits; Potency, µM, for inactives: largest response in the series, negative = inhibition, actives largely listed as inhibitors; Biochemical Sfp PPTase activity, qHTS; 4'-phosphopantetheinyl transferase ffp (Bacillus subtilis), Q9F4F7;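 further: the enzyme is Sfp with the accession as filed and its product quenches rhodamine fluorescence; potency means the concentration at half of the fitted maximal effect; 0% = enzyme reaction without inhibitor and -100% = no enzyme wells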
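Fluorescence-quenching assay: 15 nM Sfp-PPTase preincubated 15 min at room temperature with compound, then 5 uM rhodamine-CoA and 12.5 uM BHQ-2-labelled YbbR peptide added. Fluorescence (ex 525/em 598 nm) read at start and after 30 min; difference gives rate.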
Tau ThT inhib: qHTS for Inhibitors of Tau Fibril Formation, Thioflavin T Binding. AID 1460, 2008. recombinant tau K18 P301L, heparin-induced fibrillization, ThT fluorescence. Potency, µM (highest dose often 57.4 µM), without a hit: at the top dose activity, negative = inhibition, usual class: inhibitors. Microtubule-associated protein tau (Homo sapiens), P10636. 270,000 compounds, 2.1% hits; further: potency means the concentration at half of the fitted maximal effect; nearly all actives have a fitted effect of over 55% in size
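Fibril formation assay: tau K18 P301L at 15 uM with trace Alexa 594 label, heparin inducer 20 uM, pH 7 sodium acetate buffer, 37 C for 6 hr; endpoint ThT signal.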
JMJD2E inh: qHTS Assay for Inhibitors of Human Jumonji Domain Containing 2E (JMJD2E) | Lysine-specific demethylase 4E (Homo sapiens), B2RXH2 | JMJD2E catalytic domain, FDH-coupled NADH fluorescence (FDH is formaldehyde dehydrogenase) | Potency, µM (doses to about 57.1 µM), without a hit: top-dose activity change, negative = inhibition, hits mostly inhibitors | 230,000 compounds, 1.6% hits | AID 2147, 2009; active means well fitted inhibition curve with a large enough effect, not every such curve was filed as active; inconclusive means small, poorly fitted or top-dose-only effect, or another doubt; inactive means no such curve, though single readings can be large or run the other way;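 further: potency means the concentration at half of the fitted maximal effect; 0% = wells with enzyme and -100% = buffer wells without enzyme; nearly all actives have a fitted effect of over 50% in size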
Target sequence (B2RXH2 1-337 limits assumed): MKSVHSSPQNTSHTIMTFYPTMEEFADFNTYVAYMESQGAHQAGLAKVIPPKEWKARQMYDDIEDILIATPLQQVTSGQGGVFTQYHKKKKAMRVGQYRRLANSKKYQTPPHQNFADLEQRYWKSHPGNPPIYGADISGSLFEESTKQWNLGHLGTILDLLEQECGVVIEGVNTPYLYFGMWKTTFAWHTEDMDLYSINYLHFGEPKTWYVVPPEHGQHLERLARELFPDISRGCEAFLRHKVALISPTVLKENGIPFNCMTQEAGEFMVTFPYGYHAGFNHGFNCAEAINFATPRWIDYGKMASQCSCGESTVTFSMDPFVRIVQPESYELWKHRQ
The depositor's hits bear a star; ? = inconclusive; / = no result shown; [ ] = dose if it differs, or a comment. Unless noted, the call rests on the fitted dose curve; in most records, active means well fitted curve in the direction sought with a large enough effect; inconclusive means small, poorly fitted or top-dose-only effect, or another doubt; inactive means no such curve, though single readings can be large; an effect the other way counts as inactive or inconclusive. Unless noted, on the % scale 0 is the no-effect control and ±100 the full control effect.

SMILES	FBPA coupling cs	Tau fibril FP	Tau fluor counter	Sfp PPTase inh	Tau ThT inhib	JMJD2E inh
O=C(NCc1ccccc1Cl)c1ccc(NC(=O)N2CCSc3ncccc32)cc1	/	-17.3%	2.1%	/	0.8%	/
Cc1cc(-c2csc(NC(=O)c3ccccc3C(F)(F)F)n2)c(C)n1Cc1ccccc1	0.6	2.6%	-24.5%	1.9%	-7.4%	-25.0%
Cc1cccc(NC(=O)Cn2nc(-c3ccco3)ccc2=O)c1C	-0.6	/	/	-13.3%	/	/
COc1ccc2c(c1)Cc1sc(NC(=O)c3cccnc3)nc1-2	-18.3	?	?	-85.4%	7.94µM*	-28.2%
COc1ccc2c(c1)sc1ncc(C(=O)NCc3cccc(Cl)c3)c(=O)n12	/	-11.7%	-11.5%	/	6.5%	/
CCCC(=O)Nc1nnc(-c2ccco2)s1	-2.8	11.8%	8.0%	31.6µM*	0.1%	?
Cc1ccc(C(=S)N2CCN(Cc3ccccc3)CC2)cc1	2.3	-3.1%	-9.0%	11.2µM*	-13.4%	-13.8%
COc1ccc(NC(=O)c2c(N)no[n+]2[O-])cc1	2.9	-6.1%	-10.1%	7.2%	-13.3%	5.1%
O=C(O)c1ccc(CNCc2ccc(Cl)cc2)s1	/	-2.6%	1.0%	/	2.8%	/
O=C1C2C(C(=O)N1/N=C/c1cc(Br)cc([N+](=O)[O-])c1O)C1C=CC2C12CC2 (stereo not given)	4.0	-1.2%	-18.0%	15.6%	7.94µM*	3.7%
Cc1nc2nc(-c3ccc(Cl)cc3Cl)nn2c(C)c1CCC(=O)Nc1ccc(F)cc1	/	3.0%	1.7%	/	1.1%	/
O=C(NCCSc1c(-c2ccccc2)[nH]c2ccccc12)c1cc2ccccc2oc1=O	-2.1	-11.8%	7.08µM*[quencher]	19.0%	?	-16.5%
CC1=C(C)CS(=O)N(S(=O)(=O)c2ccccc2)C1 (stereo not given)	-0.4	?	-3.7%	14.1µM*	?	-2.3%
COc1cc(C2Nc3cccc4cccc(c34)N2)ccc1OC(C)=O	-18.3	-1.9%	?	-29.8%	?	-1.4%
CCN(CC)c1ccc2cc(-c3nc(-c4ccccc4)no3)c(=O)oc2c1	/	-9.7%	-22.5%	/	?	/
COc1cc(OC)cc(C(=O)Nc2ccc3nc(N4CCC(C)CC4)cc(C)c3c2)c1	/	?	3.98µM*[quencher]	/	?	/
Cc1ccc(-c2c(C(=O)Nc3ccc(F)c(F)c3)oc(=O)c3ccccc23)cc1	/	-20.2%	-27.4%	/	-3.3%	/
Cc1cc(C)cc(NC(=O)C(=O)NCC(c2cccnc2)N2CCc3ccccc32)c1 (stereo not given)	/	-10.7%	?	/	-0.8%	/
Nc1c(-c2ccccc2)sc2ccc3ccccc3[n+]12	/	/	/	35.5µM*	/	/
Cc1nc2ccc(NC(=O)COc3ccccc3[N+](=O)[O-])cc2s1	1.6	-1.7%	-5.3%	5.2%	?	-7.6%
CCOC(=O)N1CCC(NC(=O)C2CCN(C(=O)N3CC(C)Oc4ccc(C)cc43)CC2)CC1 (stereo not given)	3.1	7.2%	4.1%	-2.8%	1.4%	2.4%
O=C(NCCN1CCOCC1)C1(C(F)(F)F)C/C(=C/CCO)CCCO1 (stereo not given)	-1.7	/	/	6.1%	/	/
O=C(NC(=S)N1CCCCC1)c1csc([N+](=O)[O-])c1	-0.3	-1.2%	6.1%	-2.6%	6.4%	-1.0%
Nc1ccc(S(N)(=O)=O)cc1	0.1	-2.7%	-7.5%	21.3%	-1.7%	2.2%
